Test results: PubChem BioAssay AID1159580 (chemical genetic matrix, 2015)
Among all 5,500 compounds or so, about 2,000 (36%) were called active. Not shown: some 18% with an inconclusive outcome. Cut-off read from the data, not from the text of the source: active = normalized growth mostly below about 0.91 (no sharp cut-off); inconclusive = no clear call, values can overlap the other calls; inactive = mostly above about 0.92. This is one part of the list.

Test: chemical genetic growth profiling, strain panel (AID 1159580);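 note: tested at 20 µM; growth read once vehicle control cultures reached saturation at 30 °C; 1 = growth at the plate median or of vehicle wells; lower values mean less growth of the strain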
Details: S. cerevisiae deletion strains, growth OD

Measured: normalized growth

CC12CCC3C(CCC4=C(O)C(=O)CCC43C)C1CCC2=O (stereo unspecified)
inactive: locus YAL013W, strain DEP1, hits give low values 1 | locus YAL040C, strain CLN3, hits give low values 0.99 | locus YCL061C, strain MRC1 (second series), hits give low values 0.998 | locus YDR363W, strain ESC2, hits give low values 0.984 | locus YER002W, strain NOP16, hits give low values 0.995 | locus YMR263W, strain SAP30, hits give low values 1 | locus YNL175C, strain NOP13, hits give low values 1.02 | locus YNL197C, strain WHI3, hits give low values 0.992 | locus YNL224C, strain SQS1, hits give low values 0.969 | locus YOR083W, strain WHI5 (second series), hits give low values 0.986 | locus YPL241C, strain CIN2, hits give low values 1.01
